# From PubChem
# Most compounds without a hit are left out; they make up all but 9.4% or so of the library.
# HttQ103 aggreg: reduces HttQ103-GFP aggregates in PC12 cells; PC12 HttQ103-GFP aggregates, Acumen cytometry, 40 h; Potency, µM (series often up to 46.1 µM), for inactives: top-dose activity change, negative = inhibition, hits mostly inhibitors; hit rate 1.1% among 220,000; AID 1688; note: potency is the fitted concentration of half-maximal effect; % is set by controls: 0 for no effect and ±100 for the full control effect; nearly all actives have a fitted effect of over 60% in size
#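 PC12 cells with ecdysone-inducible HTT exon1 Q103-GFP, induced by 100 nM tebufenozide, given compounds in a concentration series. GFP aggregates (1–25 um, 6 SD above background) counted in lysates by laser-scanning cytometry, 488 nm excitation.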
# ALDH1A1 inh: inhibitors of human aldehyde dehydrogenase 1A1; P00352; Purified ALDH1A1, NADH fluorescence, propionaldehyde substrate; Potency, µM (highest dose often 75.3 µM), for inactives: at the top dose activity, negative = inhibition, actives largely listed as inhibitors; hit rate 7.3% among 220,000; AID 1030; active = well fitted inhibition curve with a large enough effect, not every such curve was filed as active; inconclusive = small, poorly fitted or top-dose-only effect, or another doubt; inactive = no such curve, though single readings can be large or run the other way;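 note: potency is the fitted concentration of half-maximal effect; plate controls were no enzyme wells and a reference inhibitor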
# Target sequence (P00352 whole entry, looked up): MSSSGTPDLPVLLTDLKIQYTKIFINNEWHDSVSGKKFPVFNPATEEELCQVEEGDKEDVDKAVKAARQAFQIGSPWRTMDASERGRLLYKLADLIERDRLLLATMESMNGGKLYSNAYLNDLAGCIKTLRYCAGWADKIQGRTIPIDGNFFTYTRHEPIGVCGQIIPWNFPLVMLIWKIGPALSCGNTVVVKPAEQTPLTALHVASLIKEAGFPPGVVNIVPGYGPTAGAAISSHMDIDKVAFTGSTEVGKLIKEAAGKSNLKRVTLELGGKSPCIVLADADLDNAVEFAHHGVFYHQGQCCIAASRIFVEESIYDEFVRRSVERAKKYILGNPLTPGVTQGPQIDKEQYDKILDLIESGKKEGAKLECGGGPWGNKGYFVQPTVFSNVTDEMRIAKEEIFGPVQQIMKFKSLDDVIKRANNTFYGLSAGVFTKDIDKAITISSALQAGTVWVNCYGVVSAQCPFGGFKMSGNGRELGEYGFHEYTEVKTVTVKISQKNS
# IMPase Li inh: membrane-permeable IMPase blocker, potentiated with lithium | CHO-M1 cells, IP1 TR-FRET (IP-One), carbachol + lithium | Potency, µM (top dose mostly 59.4 µM), for the others: top-dose activity, negative = IMPase inhibition, most hits filed as inhibitors | hit rate 0.35% among 210,000 | AID 1457;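 note: IP1 builds up when IMPase is blocked and the TR-FRET signal falls; potency is the fitted concentration of half-maximal effect; plate controls were basal vehicle for no effect and high inhibitor control for full effect; nearly all actives have a fitted effect of over 50% in size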
#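 CHO-M1, 2000 cells/well, 16–30 h culture; cpd + low Li+, 30 min 37C; lysis with d2-IP1/Eu-anti-IP1 Ab, 10 min RT; TR-FRET 665/620 ratio and 620 channel; AC50 via Hill.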
# HPGD block: inhibitors of human 15-hydroxyprostaglandin dehydrogenase (HPGD); AID 894; P15428; purified HPGD, NADH fluorescence kinetic, PGE2 substrate; hit rate 4.3% among 150,000; Potency, µM, for inactives: at the highest dose activity change, negative = inhibition, actives largely listed as inhibitors; active = well fitted inhibition curve with a large enough effect, not every such curve was filed as active; inconclusive = small, poorly fitted or top-dose-only effect, or another doubt; inactive = no such curve, though single readings can be large or run the other way; note: potency is the fitted concentration of half-maximal effect; % is set by controls: 0 for no effect and ±100 for the full control effect
#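 NADH formation kinetics: reaction with 30 uM PGE2 and 1 mM NAD+ (final), 20 nM enzyme, Tris-HCl pH 8 with Tween 20, after 15 min compound preincubation at room temperature. Fluorescence change, last versus first of five reads.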
# IMPase inh: cell-permeable inhibitors of inositol monophosphatase (IMPase) | P97697 | CHO-M1 cells, IP1 accumulation, HTRF TR-FRET ratio | inhibition (IP1 accumulation), % at 46.1 µM | 120,000 tested, under 10 active | AID 901; active = well fitted curve in the direction sought with a large enough effect in the signal ratio, not every such curve was filed as active; inconclusive = small, poorly fitted or top-dose-only effect, or a change in a side signal; inactive = no such curve, though single readings can be large or run the other way; the % refers to the signal ratio;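 note: cells stimulated with carbachol in lithium chloride buffer; plate controls were DMSO basal wells for no effect and reference inhibitor wells for full effect; higher means more IMPase inhibition seen as more IP1 and lower FRET ratio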
#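 The IP-One HTRF competitive assay in carbachol-stimulated CHO-M1 cells quantifies cellular IP1. Compounds spanned up to 46 uM final, and activity is expressed as AC50 from concentration-response fits of the ratio and donor data.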
# HTT ATP protect: Huntington cell model cytoprotection by ATP luminescence. PC12 HTT-Q103 induced, cytoprotection, ATP luminescence, 40 h. AID 1471. Potency, µM (series often up to 56.4 µM), inactives show cytoprotection (ATP increase), most hits filed as activators. hit rate 0.14% among 230,000; note: potency is the fitted concentration of half-maximal effect; % of control where 0% means no effect; nearly all actives have a fitted effect of over 45% in size
#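 Rat PC12, Q103 Htt exon1-GFP fusion, ecdysone promoter; tebufenozide inducer 100 nM final; compound titration; qHTS, 1500 cells/well; ATPlite luminescent read.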
# Starred values were filed as active, the others as inactive; ? = inconclusive; · = no result shown; [ ] = another dose, or the depositor's remark. Unless noted, calls come from the whole dose curve; as a rule, active = well fitted curve in the direction sought with a large enough effect; inconclusive = small, poorly fitted or top-dose-only effect, or another doubt; inactive = no such curve, though single readings can be large; an effect the other way counts as inactive or inconclusive.
SMILES,HttQ103 aggreg,ALDH1A1 inh,IMPase Li inh,HPGD block,IMPase inh,HTT ATP protect
Cc1ccccc1Nc1cc(=O)oc2ccccc12,-29.9%,14.1µM*,46.0%[38.3 µM],-19.7%,3.4,-17.1%
Cc1nn(C)c(N)c1[N+](=O)[O-],-3.3%[9.22 µM],-2.3%,·,·,·,3.7%[10 µM]
Cc1ccc(S(=O)(=O)NNC(=O)c2ccccc2O)cc1,12.8%,-2.8%,-3.3%,?,·,0.0%[10 µM]
CSc1nsc(SCC(=O)Nc2nc3ccc(C)cc3s2)n1,10.6%,39.8µM*,0.4%,-14.7%,-4.8,18.1%[10 µM]
Cc1ccc(-n2c(N)c(C(=O)N3CCOCC3)sc2=S)cc1,?,3.16µM*,14.1%[38.3 µM],10µM*,-4.2,-17.1%[0.074 µM]
O=C1[C@@H]2C=CC=CC2=NC(=S)N1CCN1CCC(=C(c2ccc(F)cc2)c2ccc(F)cc2)CC1,·,·,·,·,2.6,23.4%[1.9 µM]
CC(=O)Nc1cn(-c2ccccc2)nc1-c1ccccc1,-15.2%,1.5%,0.0%,·,·,-31.9%
COc1cc(C2CC(=O)N3CN(c4ccccc4C)CSC3=C2C#N)cc(OC)c1OC (configuration not stated),13.4%,2.82µM*,-27.5%[38.3 µM],28.2µM*,-3.7,-6.7%
O=C(CSC1=NCCS1)N1CCCC1,-12.8%,-0.4%,-4.5%[38.3 µM],-13.5%,-1.2,-11.8%
COc1ccc(/C=N/N=C2/CC(C)(C)Cc3n[nH]c(=O)cc32)cc1,?,28.2µM*,18.3%,·,·,14.1%[10 µM]
CCc1n[nH]c(=S)n1/N=C/c1ccccc1OCc1ccc(Cl)cc1,-5.2%,7.1%,3.3%,·,·,-9.8%
O=C(CSCc1ccc(Cl)cc1)NCCSCc1ccco1,1.6%,11.2µM*,4.4%,·,·,-18.2%
CCOC(=O)CSc1nc(N2CCOCC2)c2c(c1C#N)CC(C)(C)N(C)C2,-1.9%,17.8µM*,·,·,8.7,-0.9%
O=C(Nc1nnc(-c2ccco2)o1)c1ccc(S(=O)(=O)N2CCCC2)cc1,-13.0%,35.5µM*,4.0%,·,·,-26.8%
Cc1ccc(N=N/C(=C\O)C(=O)c2ccc(Cl)cc2)cc1,?,12.6µM*,22.3%,·,·,-16.0%[10 µM]
C=CCc1ccc(OCC(O)CO)c(OC)c1 (configuration not stated),11.5%,-11.7%,29.1%[38.3 µM],-12.2%,-1.5,15.2%
CCCCOc1ccccc1NC(=O)c1ccco1,22.6%,-6.1%,20.3%[38.3 µM],-0.9%,-12.1[1.84 µM],11.7%
COc1ccccc1Nc1nc(-c2cccs2)cs1,12.8%[9.22 µM],3.98µM*,5.3%[38.3 µM],-28.8%,6.8,-25.4%
O=C1CN(C(=O)Cn2ncc(Cl)c(Cl)c2=O)c2ccccc2N1,11.2µM*,3.16µM*,-0.3%,·,·,-159.3%
Cc1ccc(S(=O)(=O)NN2C(=O)/C(=C/c3cccn3C)SC2=S)cc1,17.7%,-3.7%,-8.7%,-26.5%,-1.8,8.1%[10 µM]
CCOC(=O)c1cnc(SC2CCc3ccccc3C2=O)nc1N (configuration not stated),-9.4%,31.6µM*,16.0%[38.3 µM],28.2µM*,-8.4,-30.6%
CN(C)CCN(C)C(=O)c1ccc(-n2c(=O)c(=O)[nH]c3ccccc32)cc1,·,-4.8%,·,-7.9%,·,·
Cc1ccc(S(=O)(=O)NCCC(=O)OCn2nnc3ccccc3c2=O)cc1,-9.1%,28.2µM*,22.6%[38.3 µM],-9.8%,0.0,-19.7%[10 µM]
COc1ccccc1-c1nnc2sc(C3CCCCC3)nn12,-14.9%,-10.6%,-1.2%[38.3 µM],28.2µM*,7.6,-4.9%
O=S(=O)(Cc1ccccc1Cl)CC(O)COc1ccccc1Cl (configuration not stated),-2.3%,-3.9%,11.2%[38.3 µM],11.2µM*,-4.1,1.4%
COCCOC(=O)C1=C(C)NC(=S)NC1/C=C/c1ccccc1 (configuration not stated),-0.8%,0.794µM*,9.7%,-14.7%,·,10.4%[10 µM]
COc1cc(CC(=O)OCC(=O)Nc2ccc(N3CCOCC3)cc2)cc(OC)c1OC,19.0%,-13.1%,-1.3%,·,·,-48.5%
